“And” between values parts separate entries of the source, which are not always exact repeats. Equal entries are not always repeated. Out of some 5,500 compounds screened, about 2,000 (36%) were called active. Roughly 18% stayed inconclusive and do not appear here. The list shows a part of the results. Values without a mark were called inactive. No stated cut-off is given here; in the data, active means normalized growth mostly below about 0.91 (no sharp cut-off); inconclusive means no clear call, values can overlap the other calls; inactive means mostly above about 0.92.
Assay: chemical genetic growth profiling, strain panel (AID 1159580);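 further: tested at 20 µM; growth read once vehicle control cultures reached saturation at 30 °C; 1 = growth at the plate median or of vehicle wells; lower values mean less growth of the strain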
Conditions: S. cerevisiae deletion strains, growth OD

## CN1CCN(C2=Nc3cc(Cl)ccc3Nc3ccccc32)CC1
Locus YAL013W, strain DEP1, active compounds read low
  normalized growth: 1.02
Locus YAL021C, strain ccr4, active compounds read low
  normalized growth: 0.991
Locus YAL026C, strain drs2, active compounds read low
  normalized growth: 0.953
Locus YAL030W, strain snc1, active compounds read low
  normalized growth: 1.01
Locus YAL040C, strain CLN3, active compounds read low
  normalized growth: 1.01
Locus YBL061C, strain skt5, active compounds read low
  normalized growth: 0.968
Locus YBR009C, strain hhf1, active compounds read low
  normalized growth: 1.01
Locus YBR021W, strain FUR4, active compounds read low
  normalized growth: 0.979
Locus YBR023C, strain chs3, active compounds read low
  normalized growth: 0.987
Locus YBR171W, strain sec66, active compounds read low
  normalized growth: 0.975
Locus YBR229C, strain ROT2, active compounds read low
  normalized growth: 1.01
Locus YBR231C, strain swc5, active compounds read low
  normalized growth: 0.988
Locus YBR279W, strain paf1, active compounds read low
  normalized growth: 0.983
Locus YCL011C, strain gbp2, active compounds read low
  normalized growth: 0.984
Locus YCL016C, strain dcc1, active compounds read low
  normalized growth: 0.954
Locus YCL029C, strain bik1, active compounds read low
  normalized growth: 1.01
Locus YCL061C, strain MRC1 (second series), active compounds read low
  normalized growth: 1
Locus YCL061C, strain MRC1, active compounds read low
  normalized growth: 0.984
Locus YCL069W, strain vba3, active compounds read low
  normalized growth: 0.981
Locus YCR088W, strain abp1, active compounds read low
  normalized growth: 0.985
Locus YDL005C, strain med2, active compounds read low
  normalized growth: 0.984
Locus YDL035C, strain GPR1, active compounds read low
  normalized growth: 1
Locus YDL040C, strain nat1, active compounds read low
  normalized growth: 1
Locus YDL074C, strain BRE1, active compounds read low
  normalized growth: 0.935
Locus YDL101C, strain DUN1, active compounds read low
  normalized growth: 0.996
Locus YDL134C, strain PPH21, active compounds read low
  normalized growth: 0.991
Locus YDL185W, strain tfp1, active compounds read low
  normalized growth: 1.01
Locus YDL192W, strain arf1, active compounds read low
  normalized growth: 1.02
Locus YDR001C, strain nth1, active compounds read low
  normalized growth: 0.989
Locus YDR069C, strain doa4, active compounds read low
  normalized growth: 0.968
Locus YDR101C, strain arx1, active compounds read low
  normalized growth: 1
Locus YDR137W, strain rgp1, active compounds read low
  normalized growth: 1.15 [resistant] (active)
Locus YDR150W, strain NUM1, active compounds read low
  normalized growth: 1.01 and 0.991
Locus YDR159W, strain sac3, active compounds read low
  normalized growth: 0.948
Locus YDR162C, strain NBP2, active compounds read low
  normalized growth: 0.97
Locus YDR195W, strain ref2
  normalized growth: 1.04
Locus YDR297W, strain sur2, active compounds read low
  normalized growth: 0.976
Locus YDR318W, strain mcm21, active compounds read low
  normalized growth: 1.02
Locus YDR334W, strain swr1, active compounds read low
  normalized growth: 0.98
Locus YDR335W, strain msn5, active compounds read low
  normalized growth: 0.977
Locus YDR363W, strain ESC2, active compounds read low
  normalized growth: 0.884
Locus YDR388W, active compounds read low
  normalized growth: 1.02
Locus YDR392W, strain spt3, active compounds read low
  normalized growth: 0.801
Locus YDR502C, strain sam2, active compounds read low
  normalized growth: 0.994
Locus YEL003W, strain gim4, active compounds read low
  normalized growth: 0.987
Locus YEL037C, strain rad23, active compounds read low
  normalized growth: 0.979
Locus YEL061C, strain CIN8 (second series), active compounds read low
  normalized growth: 0.977
Locus YEL061C, strain CIN8, active compounds read low
  normalized growth: 1.05
Locus YER002W, strain NOP16, active compounds read low
  normalized growth: 0.997
Locus YER015W, strain faa2, active compounds read low
  normalized growth: 0.991
Locus YER016W, strain bim1, active compounds read low
  normalized growth: 0.966
Locus YER110C, active compounds read low
  normalized growth: 1.03
Locus YER111C, strain swi4, active compounds read low
  normalized growth: 0.975
Locus YER155C, strain BEM2 (second series), active compounds read low
  normalized growth: 0.802 (active)
Locus YER155C, strain BEM2, active compounds read low
  normalized growth: 1.01
Locus YER167W, strain BCK2, active compounds read low
  normalized growth: 1
Locus YFR010W, strain ubp6, active compounds read low
  normalized growth: 1.02
Locus YGL078C, strain dbp3, active compounds read low
  normalized growth: 1.01
Locus YGL086W, strain mad1, active compounds read low
  normalized growth: 1.02
Locus YGL167C, strain pmr1, active compounds read low
  normalized growth: 0.989
Locus YGL173C, strain kem1, active compounds read low
  normalized growth: 0.98
Locus YGL227W, strain vid30, active compounds read low
  normalized growth: 0.969
Locus YGL240W, strain doc1, active compounds read low
  normalized growth: 1.03
Locus YGL248W, strain PDE1, active compounds read low
  normalized growth: 0.99
Locus YGL253W, strain hxk2, active compounds read low
  normalized growth: 0.982
Locus YGR078C, strain PAC10, active compounds read low
  normalized growth: 0.975 and 1.01
Locus YGR135W, strain pre9, active compounds read low
  normalized growth: 0.987
Locus YGR229C, strain SMI1, active compounds read low
  normalized growth: 0.948
Locus YGR252W, strain gcn5, active compounds read low
  normalized growth: 0.994
Locus YHR013C, strain ard1, active compounds read low
  normalized growth: 0.917
Locus YHR027C, strain rpn1, active compounds read low
  normalized growth: 0.985
Locus YHR030C, strain SLT2, active compounds read low
  normalized growth: 1.02 and 1.07
Locus YHR079C, strain IRE1 (second series), active compounds read low
  normalized growth: 1.03
Locus YHR079C, strain IRE1, active compounds read low
  normalized growth: 1.03
Locus YHR094C, strain hxt1, active compounds read low
  normalized growth: 1.02
Locus YHR129C, strain ARP1, active compounds read low
  normalized growth: 1.01
Locus YHR142W, strain chs7, active compounds read low
  normalized growth: 0.949
Locus YHR200W, strain rpn10, active compounds read low
  normalized growth: 1.01
Locus YIL066C, strain RNR3, active compounds read low
  normalized growth: 1.01
Locus YIL073C, strain SPO22, active compounds read low
  normalized growth: 1.1
Locus YIL125W, strain kgd1, active compounds read low
  normalized growth: 1.02
Locus YIR030C, strain dcg1, active compounds read low
  normalized growth: 1.02
Locus YJL092W, strain hpr5, active compounds read low
  normalized growth: 0.985
Locus YJL095W, strain BCK1 (second series), active compounds read low
  normalized growth: 0.991
Locus YJL095W, strain BCK1, active compounds read low
  normalized growth: 0.945 and 1.05
Locus YJL115W, strain asf1, active compounds read low
  normalized growth: 0.969
Locus YJL129C, strain trk1, active compounds read low
  normalized growth: 0.969
Locus YJL134W, strain LCB3, active compounds read low
  normalized growth: 1.01
Locus YJL154C, strain vps35, active compounds read low
  normalized growth: 0.981
Locus YJL164C, strain tpk1, active compounds read low
  normalized growth: 0.999
Locus YJL166W, strain qcr8, active compounds read low
  normalized growth: 1
Locus YJL168C, strain set2, active compounds read low
  normalized growth: 1.03
Locus YJL187C, strain SWE1 (second series), active compounds read low
  normalized growth: 1
Locus YJR043C, strain POL32, active compounds read low
  normalized growth: 1.02

From PubChem BioAssay AID1159580 (chemical genetic matrix, 2015)
